Measured values: the supplement of paper PMC6555819

Experiments:
Assay in all cases: PBM binding z-score (relative to random genomic background probes); higher = stronger binding; sequences stand for … in GC…GCGATTGACAGCGTAGAATGAAGG
[1] = test system: PPARg:RXRa DBDmut IVT, anti-RXR (DBD mutation: RXRa K156A/R161A, NR concentration 270 nM, RXRa partner concentration 90 nM)
How it was run: (§1)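 Ligand-free nuclear receptor dimers were applied to custom Agilent 4×180K protein-binding microarrays whose double-stranded probes carried direct-repeat seeds, single-nucleotide variants, half-site ablations and random human genomic background sequences in 34-nt variable regions. Incubation lasted 1 h. Binding z-scores were computed against the random background probes from regression-normalized fluorescence.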

[2] = test system: PPARg:RXRa IVT, anti-PPARg (NR concentration 270 nM, RXRa partner concentration 90 nM)
How it was run: as §1

[3] = test system: PPARg DBDmut:RXRa IVT, anti-PPARg (DBD mutation: PPARg1 K132A/R137A, NR concentration 270 nM, RXRa partner concentration 90 nM)
How it was run: as §1

[4] = test system: PPARg DBDmut IVT, anti-PPARg (DBD mutation: PPARg1 K132A/R137A, NR concentration 270 nM)
How it was run: as §1

[5] = test system: PPARg homodimer (NR concentration 180 nM)
How it was run: as §1

[6] = test system: PXR:RXRa (NR concentration 270 nM, RXRa partner concentration 90 nM)
How it was run: as §1

[7] = test system: PXR homodimer (NR concentration 270 nM)
How it was run: as §1

[8] = test system: RARa homodimer (NR concentration 270 nM)
How it was run: as §1

[9] = test system: RARb:RXRa (NR concentration 270 nM, RXRa partner concentration 90 nM)
How it was run: as §1

[10] = test system: RARb homodimer (NR concentration 270 nM)
How it was run: as §1

[11] = test system: RARg:RXRa (NR concentration 270 nM, RXRa partner concentration 90 nM)
How it was run: as §1

[12] = test system: RARg homodimer (NR concentration 270 nM)
How it was run: as §1

[13] = test system: RXRa DBDmut IVT, anti-RXR (DBD mutation: RXRa K156A/R161A, NR concentration 90 nM)
How it was run: as §1

[14] = test system: RXRa homodimer (NR concentration 180 nM)
How it was run: as §1

[15] = test system: THRa:RXRa (NR concentration 90 nM, RXRa partner concentration 90 nM)
How it was run: as §1

[16] = test system: THRa homodimer (NR concentration 90 nM)
How it was run: as §1

[17] = test system: VDR homodimer (NR concentration 270 nM)
How it was run: as §1

[18] = test system: VDR:RXRa (NR concentration 270 nM, RXRa partner concentration 90 nM)
How it was run: as §1

[19] = test system: RARa:RXR (NR concentration 270 nM, RXRa partner concentration 90 nM)
How it was run: as §1

| Sequence | PBM binding z-score [1] | PBM binding z-score [2] | PBM binding z-score [3] | PBM binding z-score [4] | PBM binding z-score [5] | PBM binding z-score [6] | PBM binding z-score [7] | PBM binding z-score [8] | PBM binding z-score [9] | PBM binding z-score [10] | PBM binding z-score [11] | PBM binding z-score [12] | PBM binding z-score [13] | PBM binding z-score [14] | PBM binding z-score [15] | PBM binding z-score [16] | PBM binding z-score [17] | PBM binding z-score [18] | PBM binding z-score [19] |
| --- | --- | --- | --- | --- | --- | --- | --- | --- | --- | --- | --- | --- | --- | --- | --- | --- | --- | --- | --- |
| CCTACAGGGCCAAAGGTCATTGATTCCAATGCTC | 0.88 | 4.29 | 0.0481 | -0.141 | 5.51 | 5.66 | 2.27 | 2.39 | 4.63 | 4.75 | 6.13 | 5.66 | 1.95 | 7.35 | 3.46 | 0.651 | 2.73 | – | – |
| TTACAAAGGTGAGCTGAGGTCGTTGATCCAACTC | 1.9 | 2.58 | 0.303 | -0.224 | 1.41 | 6.04 | 0.268 | -0.325 | 3.23 | 2.56 | 2.97 | 2.69 | 0.365 | 2.51 | 4.84 | 1.73 | 2.57 | 5.58 | – |
| AGTCAAAGGTCAGGACGAGGTAACGTAAAGCACG | 3.25 | 5.65 | 0.687 | 0.49 | 4.08 | 4.9 | 0.639 | 2.25 | – | 4.82 | – | 7.93 | 1.32 | 7.47 | – | 2.11 | 0.891 | – | 5.78 |
| ATATGTAGGTAACATCCGGGTCATTCAGGCTATG | 6.71 | 7.04 | 2.61 | 1.59 | 1.75 | 3.14 | 2.16 | 0.771 | 1.66 | 2.68 | 2.39 | 1.58 | 0.786 | 2.49 | 3.62 | 2.74 | 2.52 | – | – |
| TTACAAAGGTGAAAGGTCGTTGATGCACGCCTTG | 3.36 | 5.57 | 1.51 | 1.12 | 2.94 | 5.11 | 0.77 | 0.833 | 4.25 | 3.48 | 5.85 | 3.31 | 1.05 | 7.68 | 3.11 | 0.398 | 1.64 | 4.35 | – |
| AATACAGGGTCACTAGGCCCGAGTAGGTACGAAT | 2.32 | 4.28 | 2.04 | 0.859 | 1.77 | 2.94 | 0.0617 | 0.416 | 4.14 | 2.85 | 5.05 | 4.72 | 2.31 | 5.31 | 3.09 | 0.859 | 2.26 | – | – |
| CCGACTGGGGCAAAGGTTACCACACTCAGTACGA | 4.8 | 5.98 | 0.442 | 0.282 | 1.18 | 2.44 | -0.0158 | 0.0195 | 2.54 | 2.37 | 3.51 | 1.67 | -0.032 | 3.69 | 1.87 | 0.0247 | 0.177 | – | – |
| GGAACGAGGGCAAAGGTGATAGCATCTGTCGACG | 5.67 | 5.29 | 0.379 | 0.895 | 1.42 | 1.9 | 0.114 | 0.0137 | 2.72 | 1.66 | 3.02 | 1.95 | 2.07 | 3.31 | 1.85 | -0.159 | 1.02 | 1.92 | – |
| AGTCAAAGGTCACTAGGTAACGTAAGATTCAGCT | 5.65 | 7.5 | 1.54 | 0.924 | 4.05 | 4.94 | 1.04 | 2.79 | – | 5.03 | – | 8.53 | 2.94 | – | 3.99 | 0.996 | 2.14 | – | 5.94 |
| CGTCCAAGGTCAAGGTCACTGAAAGAGACTCGAA | 3.94 | 5.37 | 1.81 | 0.436 | 3.85 | 5.68 | 1.6 | 1.64 | – | 5.6 | – | 8.3 | 3.73 | – | – | 4.35 | 4.03 | – | 6.16 |
| CGAACTAAGTCATTGACAGGACAGTGAATAGTAA | 0.976 | 0.473 | -0.569 | 0.367 | -0.739 | -0.093 | -0.313 | 0.472 | – | -0.122 | – | 0.434 | 0.322 | -0.0903 | 0.19 | -0.56 | -0.385 | -0.19 | 0.0796 |
| CAAACTAGGTCAAAGGTCAAAGTAGAGCCAACCA | 8.23 | 9.26 | 5.64 | 3.48 | 4.85 | 7.02 | 2.18 | 2.42 | – | 5.2 | 8.91 | 7.32 | 2.8 | 10.3 | – | 1.79 | 2.99 | – | 8.45 |
| TAGCCTAGGTCACGGGCCAGTATACCACGCGAAC | 2.44 | 5.21 | 0.69 | 0.437 | 1.4 | 2.28 | -0.694 | 0.351 | 4.59 | 3.83 | 5.12 | 5.43 | 0.27 | 4.73 | 3.83 | 1.84 | 0.425 | 2.94 | – |
| TATACAGGGTCAAAGGGCAGAGTACGAATGTCGA | 2.92 | 5.52 | 3.49 | 2.57 | 2.97 | 5.21 | 1.62 | 1.6 | 4.84 | 4.22 | 6.33 | 5.48 | 3.14 | – | 3.98 | 1.48 | 3.82 | – | – |
| CGTCCAAGGTCAGTGAGGTCAGTGAATGCCGAGT | 3.14 | 3.83 | -0.101 | -0.804 | 3.15 | 5.76 | 11.8 | 0.545 | 5.51 | 5.33 | 5.76 | 6.56 | 3.28 | 4.61 | – | 4.36 | 5.33 | – | – |
